# The supplement of paper PMC10849652
# Targets with a hit are over-represented here; the source holds about 8,800 in all. About 0.5% of all pairs of compound and target were hits. Values without a mark were called inactive.
# Assays:
# Experiment in all cases: log2 fold change, soluble protein after heating vs DMSO (PISA); higher = thermal stabilisation; K562 lysate, 10 uM; active = over 0.2 and 3.5 SD of the protein, either way, in both replicates (recomputed)
# [1] = compound: Cc1cn(-c2cc(NC(=O)c3ccc(C)c(Nc4nccc(-c5cccnc5)n4)c3)cc(C(F)(F)F)c2)cn1 [nilotinib]
# Summary of the method: (§1)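 Thermal stability, expressed as log-two fold change relative to solvent controls, is given from duplicates. Crude K562 extract in PBS pH 7.4 with 1 mM MgCl2, at 1 mg/mL protein, was treated with 10 μM compound for 30 min and heated in aliquots for 3 min across 48°C-58°C. After pooling, adjustment to 0.5% NP-40 at 4°C and centrifugation at 21,000xg for 90 min, supernatant protein was measured by TMTpro 16plex LC-MS/MS with channel sums equalised.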
# [2] = compound: Cc1nc(Nc2n[nH]c3c2CN(C(=O)N[C@H](CN(C)C)c2ccccc2)C3(C)C)c2sccc2n1
# Summary of the method: as §1
# [3] = compound: Cc1nc(Nc2ncc(C(=O)Nc3c(C)cccc3Cl)s2)cc(N2CCN(CCO)CC2)n1 [dasatinib]
# Summary of the method: as §1
# [4] = compound: Cc1ncc(-c2ccnc(Nc3ccc(S(C)(=O)=O)cc3)n2)n1C(C)C
# Summary of the method: as §1
# [5] = compound: Cn1cc(-c2ccc3c(c2)CCN3C(=O)Cc2cccc(C(F)(F)F)c2)c2c(N)ncnc21
# Summary of the method: as §1
# [6] = compound: Cn1cc(CNCC2CCN(c3ncc(C(=O)NO)cn3)CC2)c2ccccc21 [quisinostat]
# Summary of the method: as §1
# [7] = compound: Cn1cncc1[C@@](N)(c1ccc(Cl)cc1)c1ccc2c(c1)c(-c1cccc(Cl)c1)cc(=O)n2C [tipifarnib]
# Summary of the method: as §1
# [8] = compound: NC(=O)Nc1cc(-c2cccc(F)c2)sc1C(=O)N[C@H]1CCCNC1
# Summary of the method: as §1
# [9] = compound: NC(=O)c1cnc(N[C@@H]2CCCC[C@@H]2N)nc1Nc1cccc(-n2nccn2)c1
# Summary of the method: as §1
# [10] = compound: NC1(c2ccc(-c3nc4ccn5c(=O)[nH]nc5c4cc3-c3ccccc3)cc2)CCC1
# Summary of the method: as §1
# Sequence of UniProt Q12788 (Q12788 whole entry, looked up): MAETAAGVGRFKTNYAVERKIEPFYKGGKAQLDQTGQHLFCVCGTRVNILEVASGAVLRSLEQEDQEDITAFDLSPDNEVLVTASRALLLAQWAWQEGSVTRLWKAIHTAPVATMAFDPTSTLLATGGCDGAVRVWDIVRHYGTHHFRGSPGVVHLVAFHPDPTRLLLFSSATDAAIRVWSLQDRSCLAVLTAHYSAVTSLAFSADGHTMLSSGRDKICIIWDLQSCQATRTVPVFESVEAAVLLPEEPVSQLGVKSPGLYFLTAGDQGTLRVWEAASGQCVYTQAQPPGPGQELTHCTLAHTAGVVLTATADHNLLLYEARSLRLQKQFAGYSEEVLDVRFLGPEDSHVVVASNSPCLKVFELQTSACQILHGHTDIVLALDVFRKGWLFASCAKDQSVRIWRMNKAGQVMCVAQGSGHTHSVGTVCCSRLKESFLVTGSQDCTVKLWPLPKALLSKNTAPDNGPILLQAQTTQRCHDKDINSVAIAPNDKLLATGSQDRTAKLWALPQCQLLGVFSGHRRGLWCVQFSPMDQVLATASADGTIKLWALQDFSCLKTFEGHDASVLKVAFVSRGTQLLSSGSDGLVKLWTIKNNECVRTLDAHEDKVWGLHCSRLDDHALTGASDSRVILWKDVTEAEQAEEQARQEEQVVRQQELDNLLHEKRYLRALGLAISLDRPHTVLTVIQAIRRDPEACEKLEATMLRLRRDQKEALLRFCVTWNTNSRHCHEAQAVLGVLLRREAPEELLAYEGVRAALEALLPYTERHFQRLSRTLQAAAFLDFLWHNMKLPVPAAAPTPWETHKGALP
# Sequence of UniProt Q9Y4P3 (Q9Y4P3 whole entry, looked up): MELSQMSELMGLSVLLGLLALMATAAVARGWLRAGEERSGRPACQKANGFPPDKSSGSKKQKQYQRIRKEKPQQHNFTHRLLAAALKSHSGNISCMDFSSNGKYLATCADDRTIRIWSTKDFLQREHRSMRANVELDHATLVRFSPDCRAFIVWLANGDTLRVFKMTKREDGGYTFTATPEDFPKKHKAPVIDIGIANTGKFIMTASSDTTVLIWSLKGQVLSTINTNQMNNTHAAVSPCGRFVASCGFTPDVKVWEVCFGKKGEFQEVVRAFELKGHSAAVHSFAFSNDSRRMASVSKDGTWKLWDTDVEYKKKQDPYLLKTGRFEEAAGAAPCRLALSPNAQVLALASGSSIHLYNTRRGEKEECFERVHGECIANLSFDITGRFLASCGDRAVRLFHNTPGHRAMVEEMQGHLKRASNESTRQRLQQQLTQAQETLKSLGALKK
# Sequence of UniProt Q96S44 (Q96S44 whole entry, looked up): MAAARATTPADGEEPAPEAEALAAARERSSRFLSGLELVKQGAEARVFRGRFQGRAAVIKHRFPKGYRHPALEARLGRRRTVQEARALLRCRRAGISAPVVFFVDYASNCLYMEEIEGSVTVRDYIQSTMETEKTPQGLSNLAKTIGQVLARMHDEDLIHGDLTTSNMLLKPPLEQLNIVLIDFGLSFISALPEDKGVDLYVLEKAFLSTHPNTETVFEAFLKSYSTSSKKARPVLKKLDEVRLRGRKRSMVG
# Sequence of UniProt Q9UBB9 (Q9UBB9 whole entry, looked up): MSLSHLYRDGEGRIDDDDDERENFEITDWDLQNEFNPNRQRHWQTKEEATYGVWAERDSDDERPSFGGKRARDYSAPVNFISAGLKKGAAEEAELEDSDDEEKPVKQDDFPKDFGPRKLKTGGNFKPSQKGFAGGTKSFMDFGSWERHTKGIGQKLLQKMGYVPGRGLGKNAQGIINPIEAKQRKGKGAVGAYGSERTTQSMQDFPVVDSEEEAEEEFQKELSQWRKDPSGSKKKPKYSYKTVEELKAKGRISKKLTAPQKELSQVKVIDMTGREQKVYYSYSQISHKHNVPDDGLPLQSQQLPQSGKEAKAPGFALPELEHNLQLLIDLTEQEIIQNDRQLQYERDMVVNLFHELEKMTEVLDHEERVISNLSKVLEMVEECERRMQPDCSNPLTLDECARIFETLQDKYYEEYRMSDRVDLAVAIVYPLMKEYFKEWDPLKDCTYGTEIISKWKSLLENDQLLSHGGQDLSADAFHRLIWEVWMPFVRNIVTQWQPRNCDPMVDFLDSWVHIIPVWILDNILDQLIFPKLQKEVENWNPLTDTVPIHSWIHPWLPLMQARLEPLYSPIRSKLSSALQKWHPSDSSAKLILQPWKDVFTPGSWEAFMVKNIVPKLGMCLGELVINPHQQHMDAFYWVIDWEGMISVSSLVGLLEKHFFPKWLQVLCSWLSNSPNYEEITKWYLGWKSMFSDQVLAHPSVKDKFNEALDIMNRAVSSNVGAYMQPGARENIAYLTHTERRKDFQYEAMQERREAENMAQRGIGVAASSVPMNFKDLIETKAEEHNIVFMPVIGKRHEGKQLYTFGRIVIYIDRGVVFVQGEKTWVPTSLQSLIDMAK
# Sequence of UniProt Q13509 (Q13509 whole entry, looked up): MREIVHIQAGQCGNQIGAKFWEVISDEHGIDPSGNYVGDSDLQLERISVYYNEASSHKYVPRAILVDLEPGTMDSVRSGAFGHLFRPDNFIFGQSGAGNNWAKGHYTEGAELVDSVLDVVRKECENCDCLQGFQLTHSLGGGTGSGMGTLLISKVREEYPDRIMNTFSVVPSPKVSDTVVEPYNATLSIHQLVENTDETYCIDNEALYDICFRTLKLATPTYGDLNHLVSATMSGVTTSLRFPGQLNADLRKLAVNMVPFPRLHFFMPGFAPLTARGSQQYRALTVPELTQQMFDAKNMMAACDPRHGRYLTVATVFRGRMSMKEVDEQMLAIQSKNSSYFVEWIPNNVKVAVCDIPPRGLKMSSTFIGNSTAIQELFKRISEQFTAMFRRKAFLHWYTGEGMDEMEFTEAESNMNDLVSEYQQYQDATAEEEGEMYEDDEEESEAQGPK
# Sequence of UniProt Q96CW5 (Q96CW5 whole entry, looked up): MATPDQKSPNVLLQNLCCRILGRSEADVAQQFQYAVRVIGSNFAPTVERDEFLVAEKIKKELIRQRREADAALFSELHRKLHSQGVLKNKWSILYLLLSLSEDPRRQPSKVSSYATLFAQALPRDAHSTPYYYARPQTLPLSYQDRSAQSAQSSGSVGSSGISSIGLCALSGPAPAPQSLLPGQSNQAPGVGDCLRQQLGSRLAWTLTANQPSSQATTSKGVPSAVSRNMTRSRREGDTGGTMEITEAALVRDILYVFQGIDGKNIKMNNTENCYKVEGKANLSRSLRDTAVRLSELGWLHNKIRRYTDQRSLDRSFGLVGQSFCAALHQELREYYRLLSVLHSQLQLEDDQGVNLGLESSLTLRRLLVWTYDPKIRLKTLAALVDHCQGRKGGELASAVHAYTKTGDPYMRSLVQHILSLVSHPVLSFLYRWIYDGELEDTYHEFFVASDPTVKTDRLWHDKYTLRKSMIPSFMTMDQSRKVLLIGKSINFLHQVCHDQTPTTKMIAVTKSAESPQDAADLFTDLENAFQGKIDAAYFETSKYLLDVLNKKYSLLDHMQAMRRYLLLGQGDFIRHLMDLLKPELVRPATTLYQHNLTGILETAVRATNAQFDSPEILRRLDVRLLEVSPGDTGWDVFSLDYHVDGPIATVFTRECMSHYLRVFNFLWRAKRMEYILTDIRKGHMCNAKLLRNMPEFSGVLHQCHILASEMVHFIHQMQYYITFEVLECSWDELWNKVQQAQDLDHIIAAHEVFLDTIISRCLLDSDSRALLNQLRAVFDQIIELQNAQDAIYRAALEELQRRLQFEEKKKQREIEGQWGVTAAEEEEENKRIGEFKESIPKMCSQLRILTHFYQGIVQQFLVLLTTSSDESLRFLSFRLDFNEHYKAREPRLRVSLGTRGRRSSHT
# Sequence of UniProt Q15645 (Q15645 whole entry, looked up): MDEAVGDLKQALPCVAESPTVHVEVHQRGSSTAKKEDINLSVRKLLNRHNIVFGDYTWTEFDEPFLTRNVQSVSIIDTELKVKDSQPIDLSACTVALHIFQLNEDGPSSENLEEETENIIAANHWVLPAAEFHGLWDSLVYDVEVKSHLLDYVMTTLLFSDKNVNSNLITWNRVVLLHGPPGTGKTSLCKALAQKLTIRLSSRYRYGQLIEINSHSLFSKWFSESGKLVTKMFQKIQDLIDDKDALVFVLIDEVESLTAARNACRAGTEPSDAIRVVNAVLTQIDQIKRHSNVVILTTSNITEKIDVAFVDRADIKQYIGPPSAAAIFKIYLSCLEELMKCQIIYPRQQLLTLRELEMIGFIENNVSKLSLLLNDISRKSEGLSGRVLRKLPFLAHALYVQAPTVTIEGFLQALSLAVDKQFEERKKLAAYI
# Sequence of UniProt P68363 (P68363 whole entry, looked up): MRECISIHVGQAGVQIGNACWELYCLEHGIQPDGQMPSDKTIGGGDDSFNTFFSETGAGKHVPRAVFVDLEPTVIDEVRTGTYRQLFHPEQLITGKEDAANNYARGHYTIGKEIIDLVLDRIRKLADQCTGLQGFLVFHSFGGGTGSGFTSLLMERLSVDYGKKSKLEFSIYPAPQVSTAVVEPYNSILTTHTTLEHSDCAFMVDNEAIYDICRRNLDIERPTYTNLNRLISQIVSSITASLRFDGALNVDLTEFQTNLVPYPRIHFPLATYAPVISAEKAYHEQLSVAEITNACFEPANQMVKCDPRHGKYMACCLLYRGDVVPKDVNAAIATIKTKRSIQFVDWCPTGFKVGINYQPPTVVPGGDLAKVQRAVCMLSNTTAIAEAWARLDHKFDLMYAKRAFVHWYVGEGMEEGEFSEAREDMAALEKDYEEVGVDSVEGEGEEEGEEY
# Sequence of UniProt Q9BUB7 (Q9BUB7 whole entry, looked up): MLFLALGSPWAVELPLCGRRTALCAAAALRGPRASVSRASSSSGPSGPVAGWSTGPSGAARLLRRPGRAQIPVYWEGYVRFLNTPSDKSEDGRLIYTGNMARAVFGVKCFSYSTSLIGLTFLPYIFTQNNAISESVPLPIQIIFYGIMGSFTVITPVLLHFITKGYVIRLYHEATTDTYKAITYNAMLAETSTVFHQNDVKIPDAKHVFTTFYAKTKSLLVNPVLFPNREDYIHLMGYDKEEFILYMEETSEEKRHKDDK
Target,log2 fold change [1],log2 fold change [2],log2 fold change [3],log2 fold change [4],log2 fold change [5],log2 fold change [6],log2 fold change [7],log2 fold change [8],log2 fold change [9],log2 fold change [10]
TPST2 (UniProt O60704),-0.02,-0.03,-0.007,0.016,0.008,-0.076,-0.058,0.064,-0.064,-0.087
TUBB (UniProt P07437),0.067,0.016,-0.043,-0.001,-0.011,0.004,0.022,0.048,-0.022,-0.003
TASP1 (UniProt Q9H6P5),-0.319,-0.062,-0.124,0.077,-0.003,-0.094,0.089,0.046,-0.053,-0.056
TRIP13 (UniProt Q15645),-0.002,-0.031,0.003,0.049,0.046,-0.065,0.007,0.026,0.002,-0.031
TLE3 isoform 4 (UniProt Q04726),0.011,0.053,-0.002,0.001,-0.038,0.008,-0.003,0.012,0.001,-0.003
TTC27 (UniProt Q6P3X3),-0.018,0.027,-0.009,-0.031,0.01,-0.047,-0.03,0.057,-0.028,-0.023
TRNAU1AP (UniProt Q9NX07),-0.145,0.016,0.018,0.046,0.015,0.012,-0.06,0.059,-0.011,-0.013
TRAPPC6A isoform 2 (UniProt O75865),0.015,-0.09,-0.026,0.02,-0.058,0.006,0.048,-0.048,-0.008,0.076
TRAPPC9 isoform 2 (UniProt Q96Q05),0.034,0.005,-0.051,-0.011,0.068,-0.07,0.026,0,-0.011,-0.073
TNPO3 (UniProt Q9Y5L0),-0.016,0.017,0,0.003,0.009,-0.001,0.001,-0.002,-0.016,-0.01
THOC5 (UniProt Q13769),-0.035,0.006,-0.014,-0.036,0.029,-0.006,-0.019,0.021,0.009,-0.01
TTC37 (UniProt Q6PGP7),0.03,-0.001,-0.163,0.013,-0.085,-0.408 (active),-0.012,0.065,0.005,-0.087
TFIP11 (UniProt Q9UBB9),0.004,0.003,-0.059,0.035,0.01,-0.067,-0.005,0.048,0,-0.004
TP53RK (UniProt Q96S44),0.011,0,0.052,0.047,0.057,0.002,0.048,0.021,0.041,-0.013
TRIP12 isoform 2 (UniProt Q14669),-0.019,0.011,0.003,0.001,0.039,-0.065,-0.017,0.057,0.016,0.003
TUBA1C (UniProt Q9BQE3),-0.001,0.021,-0.017,0.006,0.018,-0.038,-0.007,0.014,-0.006,-0.052
UBIAD1 (UniProt Q9Y5Z9),0.14,-0.014,0.117,0.125,-0.014,0.096,0.04,-0.019,-0.034,-0.027
TPD52L2 isoform 7 (UniProt O43399),0.022,0.019,0.056,0.042,-0.009,0.038,-0.012,-0.022,-0.039,0.049
TLK2 isoform 2 (UniProt Q86UE8),-0.008,0.243,-0.004,0.162,0.007,-0.099,0.005,0.073,0.048,-0.035
TUBA1B (UniProt P68363),-0.043,-0.009,-0.051,-0.036,0.01,-0.021,0.002,0.041,0.002,-0.013
TESC (UniProt Q96BS2),0.031,-0.025,0.053,0.05,0.02,0.012,0.012,-0.036,-0.035,0.049
UGDH (UniProt O60701),0.008,-0.012,0.217 (active),0.009,-0.034,0.019,0.007,0.039,-0.01,0.006
TRIM44 (UniProt Q96DX7),-0.016,0.001,0.073,-0.036,-0.008,0.035,0.006,0.023,-0.011,0.044
TBC1D8B (UniProt Q0IIM8),0.021,-0.035,0.01,0.015,-0.042,-0.061,0.036,0.034,-0.042,-0.034
TUBGCP3 (UniProt Q96CW5),-0.031,0.029,-0.038,0.043,0.038,-0.083,-0.023,0.009,0.002,0.012
TUBB3 (UniProt Q13509),0.029,-0.028,-0.027,-0.003,0.024,-0.004,-0.013,0.039,0.006,0.006
TBL3 (UniProt Q12788),-0.009,0.025,-0.013,0.016,0.011,-0.046,0.008,0.056,-0.032,-0.052
TRIM56 (UniProt Q9BRZ2),0.033,0.031,-0.073,-0.006,0.017,-0.043,-0.048,0.005,-0.01,0.007
TBL2 (UniProt Q9Y4P3),-0.025,-0.043,-0.008,-0.004,0.014,-0.031,-0.06,-0.007,0.003,-0.037
TMEM70 (UniProt Q9BUB7),-0.05,-0.046,-0.065,0.023,-0.003,-0.206,-0.007,0.02,0.009,-0.001
